The values below come from PubChem BioAssay (NCI).

Among the test systems are HT29 colon; SNB-75 CNS; SNB-19 CNS; U251 CNS; PC-3 prostate; SK-MEL-5 melanoma; UACC-62 melanoma; SK-MEL-2 melanoma; EKVX NSCLC; SN12C renal; UO-31 renal; TK-10 renal; ACHN renal; CAKI-1 renal; CCRF-CEM leukemia; MOLT-4 leukemia; LOX IMVI melanoma; SK-MEL-28 melanoma; A498 renal.
What all share (assay): NCI-60 one-dose screen, 48 h (100 = growth as untreated, 0 = no growth, -100 = all killed)
Common to all, as to conditions: 10 µM unless noted

This is part of a sample that, as a whole, favours compounds with a hit. Of some 83,000 tested, about 20% had one in any assay.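 The test compound was applied at a single concentration to cells in 96-well plates for 48 hours, and percent growth was recorded.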 A number with no mark means an inactive call. Calls of active or inactive are those of the source. The calls were made as follows: active = growth percent below 10; inactive = the rest.

Regarding `Cc1ccc(NC(=O)c2cc(-c3nc4ccccc4s3)c(=O)n(NS(=O)(=O)c3ccc(Cl)cc3)c2N)cc1`, the growth in the assay with HT29 colon is 108%; in the assay with SNB-75 CNS, 77.5%; in the assay with SNB-19 CNS it was 101%; with U251 CNS it was 104%; with PC-3 prostate, 100%; with SK-MEL-5 melanoma it was 97.8%. Besides, the growth with UACC-62 melanoma was 93.2%; with SK-MEL-2 melanoma it was 103%; with EKVX NSCLC, 92.1%; with SN12C renal, 101%; with UO-31 renal it was 83.9%; in the assay with TK-10 renal it was 136%. For the same compound, the growth in the assay with ACHN renal is 108%; in the assay with CAKI-1 renal it was 85.1%; with CCRF-CEM leukemia, 104%; with MOLT-4 leukemia, 97.9%.
With `C#Cc1cccc(NC(=O)c2cccc(NC(=O)CCl)c2)c1`, the growth in the assay on HT29 colon was -7.83% [8.25 µM] (active); with SNB-75 CNS, -21.9% [8.25 µM] (active); in the assay with SNB-19 CNS, 11.5% [8.25 µM]; in the assay on U251 CNS, -93.7% [8.25 µM] (active); in the assay with PC-3 prostate it was -70.8% [8.25 µM] (active); in the assay with SK-MEL-5 melanoma, -93.8% [8.25 µM] (active). Also, the growth in the assay on UACC-62 melanoma was -33.7% [8.25 µM] (active); with LOX IMVI melanoma it was -89% [8.25 µM] (active); in the assay with SK-MEL-28 melanoma, 37.4% [8.25 µM]; with SK-MEL-2 melanoma it was 30.8% [8.25 µM]; in the assay on SN12C renal, -65.9% [8.25 µM] (active); in the assay with TK-10 renal, -72.4% [8.25 µM] (active). In addition, the growth was -96.8% [8.25 µM] (active) with ACHN renal, 0.818% [8.25 µM] (active) with CAKI-1 renal, 46.6% [8.25 µM] in the assay with A498 renal and 8.26% [8.25 µM] (active) in the assay with CCRF-CEM leukemia.
As to `NS(=O)(=O)c1ccc(Cn2c(SCC(=O)N/N=C/c3ccccc3O)nc3ccccc3c2=O)cc1`, the growth is 86.3% in the assay on HT29 colon; 55.6% in the assay on SNB-19 CNS; 43.1% in the assay on U251 CNS; 67.9% in the assay with PC-3 prostate; 58.1% in the assay on SK-MEL-5 melanoma; 38.1% with UACC-62 melanoma. Further, the growth was 16.1% in the assay with LOX IMVI melanoma; 57.7% in the assay on SK-MEL-28 melanoma; 36.6% in the assay with SK-MEL-2 melanoma; 60.1% with EKVX NSCLC; 56.2% with SN12C renal; 61% with UO-31 renal. Besides, the growth in the assay on TK-10 renal was 53.8%; in the assay with ACHN renal, 72.3%; in the assay with CAKI-1 renal, 54.2%; in the assay on CCRF-CEM leukemia it was 23.2%; in the assay with MOLT-4 leukemia, 20.8%.
Take `O=C(/C=C/c1ccc(F)cc1)c1ccc(NC(=O)N2CCN(c3cc4c(cc3F)c(=O)c(C(=O)O)cn4C3CC3)CC2)cc1`: the growth in the assay with HT29 colon was 98%; in the assay on SNB-75 CNS, 90.7%; in the assay on SNB-19 CNS it was 88.1%; in the assay with U251 CNS, 98.9%; in the assay on PC-3 prostate, 96.6%; in the assay with SK-MEL-5 melanoma, 96.8%. The growth in the assay with UACC-62 melanoma is 78.2%; in the assay on LOX IMVI melanoma, 83.7%; in the assay on SK-MEL-28 melanoma it was 90.6%; with SK-MEL-2 melanoma, 105%; in the assay on EKVX NSCLC, 94.5%; in the assay on SN12C renal it was 92.6%. Moreover, the growth in the assay with UO-31 renal is 77.9%; in the assay with TK-10 renal, 92.5%; in the assay on ACHN renal, 106%; in the assay on CAKI-1 renal, 95.2%; in the assay on CCRF-CEM leukemia it was 90.9%; in the assay with MOLT-4 leukemia, 99.5%.
`Cc1ccc(S(=O)(=O)NNC(=O)/C(=C\c2ccc(Cl)cc2)c2nc3ccccc3s2)cc1`: the growth was 106% in the assay with HT29 colon; 68.4% with SNB-75 CNS; 88.3% in the assay with SNB-19 CNS; 97.5% in the assay on U251 CNS; 90.5% with PC-3 prostate; 94.9% in the assay on SK-MEL-5 melanoma. Moreover, the growth in the assay with UACC-62 melanoma was 80.7%; in the assay on SK-MEL-28 melanoma, 101%; with SK-MEL-2 melanoma it was 99.4%; in the assay with EKVX NSCLC it was 91.1%; with SN12C renal, 92.5%; with UO-31 renal, 75.1%. The growth in the assay on TK-10 renal was 132%; in the assay with ACHN renal, 97.7%; with CAKI-1 renal it was 83.8%; in the assay on CCRF-CEM leukemia, 83.6%; in the assay on MOLT-4 leukemia it was 80.1%.
As to `CCc1c(Cl)nc(N)nc1Nc1ccc(C)c(C)c1`, the growth is 102% in the assay on HT29 colon; 93.5% in the assay with SNB-75 CNS; 96.2% in the assay with SNB-19 CNS; 88.1% in the assay with U251 CNS; 95.8% in the assay on PC-3 prostate; 92.9% with SK-MEL-5 melanoma. In addition, the growth is 92.8% in the assay with UACC-62 melanoma; 85.7% in the assay on LOX IMVI melanoma; 103% in the assay on SK-MEL-28 melanoma; 99.3% with SK-MEL-2 melanoma; 99.9% in the assay with SN12C renal; 90.8% in the assay on UO-31 renal. Besides, the growth was 103% in the assay on TK-10 renal; 99.7% in the assay on ACHN renal; 86.5% in the assay on CAKI-1 renal; 100% in the assay on CCRF-CEM leukemia; 94.4% in the assay with MOLT-4 leukemia.
Consider `CCN(CC)c1ccc(C(=O)c2ccccc2)cc1`, for which the growth with SNB-75 CNS was 93.5%; in the assay with SNB-19 CNS, 97.7%; in the assay with U251 CNS, 87.2%; in the assay with PC-3 prostate, 97.9%; with SK-MEL-5 melanoma it was 96.9%; in the assay with UACC-62 melanoma, 96%. The growth in the assay on LOX IMVI melanoma was 100%; with SK-MEL-28 melanoma it was 104%; in the assay with SK-MEL-2 melanoma, 96.3%; in the assay on EKVX NSCLC, 98.4%; in the assay on SN12C renal, 98.8%; in the assay on UO-31 renal it was 82%. The growth is 97.9% in the assay with TK-10 renal; 98.2% in the assay with ACHN renal; 83.1% in the assay on CAKI-1 renal; 104% in the assay with CCRF-CEM leukemia; 87.6% in the assay on MOLT-4 leukemia.
For `Cc1cc2nc3c4cc([N+](=O)[O-])ccc4n(CCN(C)C)c3nc2cc1C`, the growth was 4.93% (active) with HT29 colon; -6.58% (active) with SNB-75 CNS; 8.53% (active) in the assay on SNB-19 CNS; 1.87% (active) in the assay with U251 CNS; -0.344% (active) in the assay on PC-3 prostate; -73.4% (active) in the assay on SK-MEL-5 melanoma. The growth in the assay with UACC-62 melanoma was -58.7% (active); with LOX IMVI melanoma, -48.7% (active); with SK-MEL-28 melanoma it was 2.33% (active); with SK-MEL-2 melanoma, -56.5% (active); with EKVX NSCLC, -3.49% (active); with SN12C renal, 1.16% (active). Further, the growth is -41.9% (active) in the assay on UO-31 renal; -5.99% (active) with TK-10 renal; -13% (active) in the assay with ACHN renal; -15.7% (active) in the assay with CAKI-1 renal; 3.84% (active) in the assay with CCRF-CEM leukemia; 1.36% (active) in the assay with MOLT-4 leukemia.
Turning to `COc1cc2c(c(OC)c1OC)CCC(c1cccc(NC(=O)c3cccc(Br)c3)c1)O2` (centres undefined), the growth in the assay with HT29 colon is 87%; with SNB-75 CNS it was 86.8%; in the assay with SNB-19 CNS, 94.5%; with U251 CNS, 93.5%; with PC-3 prostate, 76.1%; in the assay with SK-MEL-5 melanoma, 88.2%. Further, the growth in the assay on UACC-62 melanoma is 70.1%; in the assay with LOX IMVI melanoma, 92.4%; with SK-MEL-28 melanoma, 90.9%; in the assay with SK-MEL-2 melanoma, 103%; in the assay with EKVX NSCLC it was 84.6%; in the assay with SN12C renal, 87.6%. The growth was 79% with UO-31 renal; 91.8% with TK-10 renal; 94.2% in the assay with ACHN renal; 91.5% in the assay on CAKI-1 renal; 88% with CCRF-CEM leukemia; 74.3% in the assay on MOLT-4 leukemia.
